# Experiments:
# Assay in all cases: DAPPL (digital affinity profiling via proximity ligation, sequencing); 10 mM Tris-HCl pH 7.5, 50 mM NaCl, 1 mM DTT, 4% glycerol, room temperature, 30 min; GST-TFs on glutathione beads, 16-mer random dsDNA library, 0.1% formaldehyde crosslink after washing; high values mean tight binding
# Conditions in all cases: protein: recombinant; tags: N-terminal GST; dsDNA, one strand shown
# ETV1 = ETV1 (Homo sapiens, UniProt P50549 1-477)
# Method in brief: (§1)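 In yeast, human transcription factors were expressed with a GST fusion, then pulled down on glutathione beads and given DNA barcodes. Pooled with a tag-only sample, they were exposed to 200 nmole of a 16-mer random double-stranded DNA library (Tris/NaCl/DTT/glycerol buffer, room temperature, 30 min), washed, crosslinked with 0.1% formaldehyde, proximity-ligated using BsaI/T4 ligase for 1 h at 37 °C, PCR-amplified and read on an Illumina NextSeq500. Each hexamer's frequency of reads for a factor, divided by the matching frequency for the tag-only sample, gives the binding signal.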
# ERF = molecular target: T1, ERF (Homo sapiens, UniProt P50548 1-548)
# T1 sequence: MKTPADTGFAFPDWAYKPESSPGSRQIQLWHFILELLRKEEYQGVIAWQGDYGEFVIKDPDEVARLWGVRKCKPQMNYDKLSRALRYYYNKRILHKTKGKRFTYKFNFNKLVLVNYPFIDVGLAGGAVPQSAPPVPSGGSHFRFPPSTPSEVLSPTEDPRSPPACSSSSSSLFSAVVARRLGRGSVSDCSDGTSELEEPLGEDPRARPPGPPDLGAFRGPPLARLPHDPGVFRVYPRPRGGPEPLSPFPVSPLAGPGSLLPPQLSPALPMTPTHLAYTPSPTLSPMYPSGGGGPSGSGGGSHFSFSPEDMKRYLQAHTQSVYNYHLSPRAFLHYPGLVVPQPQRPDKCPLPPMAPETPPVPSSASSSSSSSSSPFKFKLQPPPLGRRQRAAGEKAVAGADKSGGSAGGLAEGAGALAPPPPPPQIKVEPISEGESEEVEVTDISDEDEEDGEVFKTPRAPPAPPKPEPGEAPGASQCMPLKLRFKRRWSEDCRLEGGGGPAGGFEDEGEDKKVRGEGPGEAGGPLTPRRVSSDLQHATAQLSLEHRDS
# Method in brief: as §1
# ETV3L = molecular target: T2, ETV3L (Homo sapiens, UniProt Q6ZN32 1-361)
# T2 sequence: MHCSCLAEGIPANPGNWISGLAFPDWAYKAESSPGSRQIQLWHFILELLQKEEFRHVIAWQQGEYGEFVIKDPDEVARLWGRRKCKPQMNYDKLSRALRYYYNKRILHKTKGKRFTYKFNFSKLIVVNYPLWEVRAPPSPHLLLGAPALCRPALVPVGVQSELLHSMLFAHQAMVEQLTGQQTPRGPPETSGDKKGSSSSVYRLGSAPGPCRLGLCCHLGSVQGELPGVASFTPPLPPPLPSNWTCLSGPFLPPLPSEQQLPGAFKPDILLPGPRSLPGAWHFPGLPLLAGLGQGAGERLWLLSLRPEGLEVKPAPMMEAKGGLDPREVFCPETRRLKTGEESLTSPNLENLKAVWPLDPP
# Method in brief: as §1
# ETS2 = molecular target: T3, ETS2 (Homo sapiens, UniProt P15036 1-469)
# T3 sequence: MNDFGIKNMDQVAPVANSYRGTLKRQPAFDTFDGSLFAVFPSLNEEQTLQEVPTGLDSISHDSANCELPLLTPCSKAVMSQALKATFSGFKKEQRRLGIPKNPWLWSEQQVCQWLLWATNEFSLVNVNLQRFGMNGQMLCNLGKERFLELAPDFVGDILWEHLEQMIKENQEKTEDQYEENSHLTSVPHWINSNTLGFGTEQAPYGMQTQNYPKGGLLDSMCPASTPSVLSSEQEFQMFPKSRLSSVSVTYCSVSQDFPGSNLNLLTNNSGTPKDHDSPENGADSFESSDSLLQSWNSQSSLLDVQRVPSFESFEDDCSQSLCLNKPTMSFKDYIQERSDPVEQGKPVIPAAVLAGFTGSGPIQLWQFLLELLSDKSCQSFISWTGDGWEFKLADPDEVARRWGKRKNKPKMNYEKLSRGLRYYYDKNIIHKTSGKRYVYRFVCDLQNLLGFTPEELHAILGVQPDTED
# Method in brief: as §1
# SPDEF = molecular target: T4, SPDEF (Homo sapiens, UniProt O95238 1-335)
# T4 sequence: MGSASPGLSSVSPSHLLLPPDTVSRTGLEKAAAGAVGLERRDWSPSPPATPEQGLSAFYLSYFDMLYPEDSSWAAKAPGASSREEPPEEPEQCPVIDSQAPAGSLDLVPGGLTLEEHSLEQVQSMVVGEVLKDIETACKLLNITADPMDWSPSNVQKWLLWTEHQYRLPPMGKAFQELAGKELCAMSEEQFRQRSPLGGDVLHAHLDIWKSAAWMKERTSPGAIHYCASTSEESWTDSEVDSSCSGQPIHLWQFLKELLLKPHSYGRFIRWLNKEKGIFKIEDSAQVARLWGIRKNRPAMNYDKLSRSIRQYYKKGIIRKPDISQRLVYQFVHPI
# Method in brief: as §1
# ETV7 = molecular target: T5, ETV7 (Homo sapiens, UniProt Q9Y603 1-341)
# T5 sequence: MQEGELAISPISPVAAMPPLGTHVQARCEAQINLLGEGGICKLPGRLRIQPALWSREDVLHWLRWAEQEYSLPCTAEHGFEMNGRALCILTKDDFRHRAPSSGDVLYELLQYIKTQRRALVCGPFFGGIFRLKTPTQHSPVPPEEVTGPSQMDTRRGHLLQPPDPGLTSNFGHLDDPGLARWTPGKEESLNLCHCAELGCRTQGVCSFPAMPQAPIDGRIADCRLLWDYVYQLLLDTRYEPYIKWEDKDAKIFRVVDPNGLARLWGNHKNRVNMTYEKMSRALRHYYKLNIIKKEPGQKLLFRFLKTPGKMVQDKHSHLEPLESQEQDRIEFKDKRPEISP
# Method in brief: as §1
# ELF5 = molecular target: T6, ELF5 (Homo sapiens, UniProt Q9UKW6-2 1-255)
# T6 sequence: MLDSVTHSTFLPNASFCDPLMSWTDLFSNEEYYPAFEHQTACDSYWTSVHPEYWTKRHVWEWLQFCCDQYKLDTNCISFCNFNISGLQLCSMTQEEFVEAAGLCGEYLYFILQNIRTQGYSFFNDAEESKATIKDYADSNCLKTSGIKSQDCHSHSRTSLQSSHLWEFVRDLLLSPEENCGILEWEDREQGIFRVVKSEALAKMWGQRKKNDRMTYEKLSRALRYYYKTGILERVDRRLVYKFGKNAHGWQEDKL
# Method in brief: as §1
# ETV3 = molecular target: T7, ETV3 (Homo sapiens, UniProt P41162-2 1-143)
# T7 sequence: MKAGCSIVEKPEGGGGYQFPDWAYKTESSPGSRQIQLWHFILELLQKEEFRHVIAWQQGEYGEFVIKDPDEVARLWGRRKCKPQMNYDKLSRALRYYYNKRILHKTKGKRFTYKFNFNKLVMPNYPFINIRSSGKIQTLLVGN
# Method in brief: as §1
# ETV6 = ETV6 (Homo sapiens, UniProt P41212 1-452)
# Method in brief: as §1
# Chain of ETV1 (P50549 whole entry, the tested form may be a part): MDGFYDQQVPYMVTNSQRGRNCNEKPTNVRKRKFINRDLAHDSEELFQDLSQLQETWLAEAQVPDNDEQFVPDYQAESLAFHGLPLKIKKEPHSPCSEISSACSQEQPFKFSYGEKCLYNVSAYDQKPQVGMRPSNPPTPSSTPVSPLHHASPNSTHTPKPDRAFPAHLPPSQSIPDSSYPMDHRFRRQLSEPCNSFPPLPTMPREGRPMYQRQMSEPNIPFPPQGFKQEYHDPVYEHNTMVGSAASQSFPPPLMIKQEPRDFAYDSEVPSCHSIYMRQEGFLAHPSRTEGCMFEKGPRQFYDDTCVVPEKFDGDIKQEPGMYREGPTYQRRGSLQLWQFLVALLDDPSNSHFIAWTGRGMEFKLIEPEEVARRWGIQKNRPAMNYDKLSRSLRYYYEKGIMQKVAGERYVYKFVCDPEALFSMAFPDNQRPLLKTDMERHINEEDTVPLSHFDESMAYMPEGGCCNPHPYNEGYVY
# Chain of ETV6 (P41212 whole entry): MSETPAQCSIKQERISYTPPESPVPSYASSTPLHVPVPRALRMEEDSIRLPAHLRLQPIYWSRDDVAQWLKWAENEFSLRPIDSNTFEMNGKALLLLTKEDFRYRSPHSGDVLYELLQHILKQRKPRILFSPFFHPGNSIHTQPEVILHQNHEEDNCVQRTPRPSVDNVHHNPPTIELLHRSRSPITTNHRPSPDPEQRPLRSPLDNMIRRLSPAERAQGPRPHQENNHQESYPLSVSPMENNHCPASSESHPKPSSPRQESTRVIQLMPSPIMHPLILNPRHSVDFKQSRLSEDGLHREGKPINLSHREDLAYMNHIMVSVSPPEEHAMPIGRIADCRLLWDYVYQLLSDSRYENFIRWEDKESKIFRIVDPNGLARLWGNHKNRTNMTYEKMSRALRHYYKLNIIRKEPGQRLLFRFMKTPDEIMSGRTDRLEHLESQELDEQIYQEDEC
sequence,measurement,setting,value
TCACTA,binding signal,ETV1,"1.06 fold enrichment (6-mer frequency, TF over GST control)"
same,binding signal,ERF,"1.24 fold enrichment (6-mer frequency, TF over GST control)"
same,binding signal,ETV3L,"1.18 fold enrichment (6-mer frequency, TF over GST control)"
same,binding signal,ETS2,"1.25 fold enrichment (6-mer frequency, TF over GST control)"
same,binding signal,SPDEF,"1.07 fold enrichment (6-mer frequency, TF over GST control)"
same,binding signal,ETV7,"1.23 fold enrichment (6-mer frequency, TF over GST control)"
same,binding signal,ELF5,"1.15 fold enrichment (6-mer frequency, TF over GST control)"
same,binding signal,ETV3,"1.05 fold enrichment (6-mer frequency, TF over GST control)"
same,binding signal,ETV6,"1.06 fold enrichment (6-mer frequency, TF over GST control)"
